CCHFV vOTU inh: blocks the CCHF virus ovarian tumor domain protease; CCHFV vOTU protease, Pep-AMC fluorescence; inhibition, % at 11.5 µM; 370,000 compounds, 0.55% hits; AID 651958; note: 0% = vehicle wells with enzyme and 100% = no enzyme wells
Mtb FBA inh: inhibitors of M. tuberculosis fructose-bisphosphate aldolase; inhibition, % at 1 µM; purified M. tuberculosis FBA, fluorescence read-out; 360,000 compounds, 2.3% hits; P9WQA3; in the data active = inhibition above about 27%;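 note: 0% = vehicle and 100% = reference inhibitor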
Target sequence (P9WQA3 whole entry, looked up): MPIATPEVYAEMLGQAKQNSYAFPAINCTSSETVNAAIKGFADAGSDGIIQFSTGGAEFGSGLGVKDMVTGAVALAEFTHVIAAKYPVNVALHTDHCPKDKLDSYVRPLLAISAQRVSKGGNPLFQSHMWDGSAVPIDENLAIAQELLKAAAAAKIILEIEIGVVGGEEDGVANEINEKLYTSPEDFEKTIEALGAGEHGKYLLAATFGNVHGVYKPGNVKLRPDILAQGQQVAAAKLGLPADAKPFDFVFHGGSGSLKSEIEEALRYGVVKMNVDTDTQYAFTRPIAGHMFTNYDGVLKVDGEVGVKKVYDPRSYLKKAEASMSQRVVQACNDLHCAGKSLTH
RecA intein inh: Mtb RecA intein splicing inhibition; P9WHJ3; cell-free RecA intein splicing, fluorescence; 290,000 compounds, 0.75% hits; inhibition, % (test concentration not listed); in the data active = inhibition above about 30%;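 note: 0% = vehicle wells and 100% = reference inhibitor control wells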
GDH-TPI inh: inhibits GDH-TPI coupling enzymes, artifact for Mtb FBA screen; GDH-TPI coupled enzyme counterscreen, NADH absorbance; inhibition, % at 4.8 µM; 360,000 compounds, 1.2% hits; AID 588335;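 note: 0% = DMSO wells and 100% = wells lacking the enzyme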
The depositor's hits bear a star; · = no result shown; + = active, no number. Rows were chosen to be rich in hits. Some 4.2% of all compounds tested hit in one or more screens of this group. Cut-off read from the data, not from the text of the source, unless noted: active = inhibition above about 30%; inactive = the rest.

SMILES	CCHFV vOTU inh	Mtb FBA inh	RecA intein inh	GDH-TPI inh
COC(=O)Cc1c(C)c2c(OCc3nn[nH]n3)cc(C)cc2oc1=O	-62	172*	-1	24
Nc1cc2nsnc2cc1Br	97*	-3	-2	-4
COc1cccc(Cn2c3ccc(NC(=O)Cc4cc(OC)ccc4OC)cc3c(=O)n2C)c1	-121	152*	·	3
COC(=O)Cc1c(C)c2ccc(OCC(=O)NC3CCS(=O)(=O)C3)cc2oc1=O (centres undefined)	-65	140*	0	7
Cc1cnnn1-c1ccc(C(=O)CCl)cc1	-1	1	52*	1
O=C1/C(=C/Nc2cccc([N+](=O)[O-])c2)CCc2ccccc21	-6	-2	60*	20
CCOc1ccc(C(=O)NCCCN2CCOCC2)cc1OCC	-7	+	0	2
CCOC(=O)C1(CCCc2ccccc2)CCN(S(=O)(=O)N(C)C)CC1	15	1	5	6
Cc1ccc(/C=C2/C(=N)N3N=C(CC(=O)N4CCCC4)SC3=NC2=O)o1	14	5	1	33*
COc1ccc(C(=O)COC(=O)c2cc(C)no2)c(OC)c1	12	4	·	8
Cc1c[nH]c2cccc(-c3ccc(Cl)cc3Cl)c12	6	·	·	·
C[C@@H]1CN([C@H](C)CO)C(=O)CCCn2nncc2CO[C@H]1CN(C)Cc1ccc2c(c1)OCO2	-1	-3	·	4
Cc1c(Cc2ccccc2)c(=O)oc2cc(OCC(=O)c3ccccc3)ccc12	-23	11	-2	-3
CCCc1[nH]nc2c1C(c1ccncc1)C(C#N)=C(N)O2 (centres undefined)	8	4	32*	2
COc1cc(C)ccc1OCCOc1ccccc1Cl	7	118*	1	-5
COc1ccc2oc(=O)c(C(=O)Oc3ccc(NC(C)=O)cc3)cc2c1	-41	31*	-10	18
Cc1cccn2cc(CCNC(=O)c3cccs3)nc12	-12	5	-2	-9
N#Cc1cc(C#N)c(N2CCN(c3ccccn3)CC2)nc1N	16	0	-2	32*
CSc1ncc(Cl)c(C(=O)Nc2nnc(SC/C=C/c3ccccc3)s2)n1	1	-1	-2	15
CCOC(=O)c1cc2c(=O)n3ccccc3nc2n(C(C)C)c1=NC(=O)c1ccco1	-144	+	-188	4
Cc1cccc(C)c1Nc1ncnc2ccccc12	-1	-2	0	-7
CCOc1ccc(/C=C/C(=O)N2CCOCC2)cc1OC	-3	6	4	32*
Cc1cccc(OCCN2CSC(=S)N(C)C2)c1	-3	-2	42*	-5
Cc1cc(-c2nnc(SCC(=O)Nc3ccc(F)cc3F)n2N)n[nH]1	-9	0	1	12
Nc1ccc(C(=O)N/N=C\C=C\c2ccc([N+](=O)[O-])cc2)cc1	13	-3	0	47*
SMILES	CCHFV vOTU inh	Mtb FBA inh	RecA intein inh	GDH-TPI inh
CC(=O)Nc1ccc(NC(=O)C(C)OC(=O)CNS(=O)(=O)/C=C/c2ccc(C)cc2)cc1 (centres undefined)	2	-1	-9	-8
O=C(Cn1c2ccccc2c(=O)c2ccccc21)Nc1ccccc1F	-93	150*	-105	0
CO/N=C1\CCn2c1c(C)c1ccccc12	7	3	7	31*
Cc1c(C)c2cc(Cl)c(O)c(CN3CCCC(C)C3)c2oc1=O (centres undefined)	-302	+	-146	8
Cc1cccc(NC2=C(Cl)C(=O)OC2OC(=O)c2ccco2)c1 (centres undefined)	-8	2	42*	1
S=C(NCc1ccccc1)N/N=C/c1cccs1	7	17	5	34*
c1ccc2c(c1)ccn2CCCN1CCCCC1	12	-3	·	2
Cc1cccn2c(=O)c3cc(C(=O)NC(C)C)c(=N)n(Cc4ccncc4)c3nc12	-196	+	-383	2
CN(C(=O)c1cc2c(=O)n3ccccc3nc2n1C)C1CCCCC1	-293	+	-349	19
CCCc1cc(=O)oc2cc(OCC(=O)NCCc3c[nH]c4ccccc34)ccc12	7	4	·	28
CCOC(=O)[C@@]12CCCC=C1N(CCc1ccc(Cl)cc1)C(=O)[C@H]2CC(=O)N1CCCC1	-1	·	·	·
O=C(COc1ccc2oc(-c3ccco3)cc(=O)c2c1)N1CCCCC1	-170	157*	0	51*

Screening results as filed in PubChem BioAssay.
